Data reported in PubChem BioAssay AID488835 (Broad Institute, 2010).
About 140 (10%) of roughly 1,400 compounds were called active.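 Rule for the calls: active = Half-maximal inhibitory dose from the fit at or below ten times the top valid tested dose; inconclusive = Invalid fit, or flat curve showing 30 to 70% inhibition; inactive = the rest.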 These entries were drawn from the full list. Results with a measured potency or affinity are listed apart.

Target: Lysine-specific demethylase 4C (Homo sapiens) (UniProt Q9H3R0)
Assay: GASC-1 (JMJD2C) histone demethylase inhibitors, dose response, biochemical, DELFIA europium, cherry-picked samples (AID 488835);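 note: signal is the H3K9me2 demethylation product detected by a dimethyl-specific antibody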
Conditions: GST-JMJD2C(1-420), H3K9me3 demethylation; series mostly up to 6 µM

Chain of Lysine-specific demethylase 4C (Homo sapiens) (Q9H3R0 1-420 limits assumed): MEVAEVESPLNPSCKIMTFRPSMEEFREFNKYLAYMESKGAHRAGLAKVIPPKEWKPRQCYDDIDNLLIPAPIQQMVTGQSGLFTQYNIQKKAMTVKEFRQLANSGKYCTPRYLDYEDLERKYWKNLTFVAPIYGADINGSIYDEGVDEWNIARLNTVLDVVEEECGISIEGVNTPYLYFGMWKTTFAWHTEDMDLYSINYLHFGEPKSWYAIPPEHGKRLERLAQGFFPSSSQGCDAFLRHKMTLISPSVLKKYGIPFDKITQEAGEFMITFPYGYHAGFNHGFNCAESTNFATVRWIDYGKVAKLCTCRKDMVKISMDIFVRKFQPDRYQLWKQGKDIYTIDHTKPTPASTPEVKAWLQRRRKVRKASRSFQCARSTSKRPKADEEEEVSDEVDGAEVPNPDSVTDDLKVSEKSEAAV

outcome, inactive:
Cc1cccn2c(=O)c(C(=O)NC3CC(C)CC(C)(C)C3)c(O)nc12 (stereo unspecified)
Cc1cccc(NC(=O)C2CCN(S(=O)(=O)c3cccc4nsnc34)CC2)n1
CC(=O)Nc1ccc(NC(=O)CSc2ncnn2-c2ccccc2)cc1
CCOc1ccc(NCc2nnc(SCC(=O)Nc3cc(C)on3)n2-c2ccccc2OC)cc1
COCCNC(=S)N1CCN(C)CC1
C/C(=N\N1CCN(c2ccccc2)CC1)c1ccncc1
COc1ccc(OC)c(/C=N/NC(=O)CNC(=O)c2ccc(S(=O)(=O)N3CCOCC3)cc2)c1
COc1ccc(OCC(=O)N/N=C/C(C)=C/c2ccco2)c(Br)c1
CC(C)(C)n1nnnc1C(c1cccnc1)N1CCN(c2ccccc2)CC1 (stereo unspecified)
Cc1cccc(N2CCN(C(=O)c3ccc(CS(=O)(=O)c4ccccc4C)o3)CC2C)c1 (stereo unspecified)
Cc1ccc(C(O)(C(=O)NNc2ccccn2)c2ccc(C)cc2)cc1
Cc1ccc(C)c(N(C(=O)c2csnn2)C(C(=O)NC2CCCC2)c2cccnc2)c1 (stereo unspecified)
CN(c1cccc(Cl)c1)S(=O)(=O)c1cccc(C(=O)Nc2ccc3c(c2)CCC3)c1
O=C(O)COc1ccc(NC(=O)C(c2ccccc2)c2ccccc2)cc1
Cc1ccc(-n2nnc3c(SCC(=O)NCC4CCCO4)ncnc32)cc1 (stereo unspecified)
CC(=O)c1sc(NC(=O)c2ccc(C)cc2)nc1C
Cc1ccc(CNC(=O)Cc2ccc(-c3ccccc3)cc2)cc1
NCCN1CCN2C(=O)CN(C(=O)c3ccccc3)CC12 (stereo unspecified)
CC(CC(=O)Nc1cc([N+](=O)[O-])ccc1Cl)c1ccccc1 (stereo unspecified)
COc1ccc(NC(=O)CCN2CCCCCC2)cc1
COc1ccc(N(CC(=O)Nc2ccc(S(=O)(=O)N3CCCC3)cc2)S(C)(=O)=O)cc1OC
Cc1ccc(NC(=O)c2ccc(OC(=O)CCN3C(=O)c4ccccc4C3=O)cc2)cc1
Cc1ccc(NC(=O)CSc2nnc(-c3cccs3)n2Cc2ccco2)cc1
COc1ccc(N2CCN(C(=O)CSc3nnc(-c4cccnc4)n3-c3ccccc3)CC2)cc1
COc1cc(S(=O)(=O)N(Cc2cccs2)CC2CCCO2)ccc1-n1cnnn1 (stereo unspecified)
CCOC(=O)c1sc2nc(N3CCOCC3)c3c(c2c1N)CCN(Cc1ccccc1)C3
CCOC(=O)c1c(S(=O)(=O)N2CCN(c3ccc(F)cc3)CC2)c(C)n(C)c1C
CCOC(=O)c1c(C)[nH]c(C)c1S(=O)(=O)N(C)CC(=O)N(C)Cc1ccccc1
C[C@H]1CN([C@@H](C)CO)C(=O)c2cccc(NS(=O)(=O)c3ccc(F)cc3)c2O[C@H]1CN(C)S(=O)(=O)c1cn(C)cn1
Cc1ccc(C(=O)CN2C(=O)C(=O)N(Cc3ccccc3)C2=O)cc1
COc1cccc(/C=C/C(=O)OCC(=O)NCc2ccc(Cl)cc2)c1
Cc1ccc(C(=O)NCc2ccco2)cc1Br
O=C(Nc1c(Cl)cccc1Cl)c1cc(-c2ccco2)on1
Cc1ccc(S(=O)(=O)N(C)C[C@@H]2Oc3ccc(NC(=O)Cn4cnnn4)cc3C(=O)N([C@@H](C)CO)C[C@H]2C)cc1
CCn1c(CNC(=O)Cc2ccc(OC)cc2)nnc1SCC(=O)NC1CCCCC1
CCn1nnnc1SCC(=O)NCc1cccs1
Cc1ccccc1-c1ccc(=O)n(CC(=O)Nc2ccc(N3CCOCC3)cc2)n1
CC(C)CC(=O)Nc1ccccc1N1CCOCC1
CC1Oc2ccccc2N(Cc2ccccc2Cl)C1=O (stereo unspecified)
CCOC(=O)C1=C(CSc2nc(-c3ccncc3)ccc2C#N)OC(N)=C(C#N)C1c1cccnc1 (stereo unspecified)
CCn1c(SCC(=O)NCC(=O)Nc2ccc(F)cc2)nnc1-c1ccncc1
Cc1nc2sc(C(c3cccc(F)c3)N3CCOCC3)c(O)n2n1 (stereo unspecified)
Cc1cc(=S)c2cccc(C)c2[nH]1
CC(C)CC1c2[nH]c3ccccc3c2CCN1C(=O)c1cnccn1 (stereo unspecified)
Cc1noc(C)c1S(=O)(=O)N(C)C[C@H]1Oc2c(cccc2N(C)C)C(=O)N([C@H](C)CO)C[C@@H]1C
CCOC(=O)c1c(C)[nH]c(C(=O)CN2CCOCC2)c1C
FC(F)(F)c1cccc(NCc2cn3cccnc3n2)c1
Cc1ccc(OCc2nnnn2-c2ccccc2)cc1
O=C(Nc1cccnc1)c1ccccc1Oc1ccccc1
CCOc1cc(NC(=S)NCCOC)c(OCC)cc1NC(=O)c1cccs1
Cc1nnc(N(C)C(=O)c2ccccn2)s1
O=C(COc1c(CO)cc(Br)cc1CO)NC1CCCc2ccccc21 (stereo unspecified)
CCOC(=O)N1CCN(C(=S)NC(C)(C)C)CC1
Cc1cccc(CN2CCC(Oc3ccc(C(=O)N4CCCC4)cc3)CC2)n1
CCOC(=O)c1c(S(=O)(=O)NCC(=O)Nc2cccc(C)c2C)c(C)n(C)c1C
CCOC(=O)c1c(S(=O)(=O)N2CCCC(C(=O)Nc3ccc(C)cn3)C2)c(C)n(C)c1C (stereo unspecified)
CCCCCCC(=O)N1CCN(c2cc3c(cc2F)c(=O)c(C(=O)O)cn3CC)CC1
c1csc(Cn2nnnc2CN2CCN(c3nc4ccccc4s3)CC2)c1
O=C(NCc1nnc(SCC(=O)N2CCCC2)o1)c1c(F)cccc1Cl
CCC(=O)Nc1cc2c(C)cc(=O)oc2cc1C
COc1ccc(C(=O)Nc2ncc3c(n2)CC(c2ccco2)CC3=O)cc1 (stereo unspecified)
O=C(Nc1ccc(-c2csc(Nc3ccc(Cl)cc3)n2)cc1)c1ccccc1
C[C@H]1CN([C@@H](C)CO)C(=O)c2cc(NC(=O)C3CCCCC3)ccc2O[C@H]1CN(C)S(=O)(=O)c1ccccc1
COC(=O)[C@]1(C)N[C@H](CN(C)S(=O)(=O)c2ccc(C)cc2)[C@@H]2C(=O)N(Cc3ccccc3)C(=O)[C@@H]21
O=c1oc2ccccc2c(O)c1C=NCc1ccccn1
Cc1ccc(Nc2nc3nonc3nc2N(C)C)cc1
O=C(CC(=O)N/N=C/c1c(F)cccc1Cl)NCc1ccccc1
COc1ccc(NC(=O)N(C)C[C@@H]2Oc3c(NC(=O)Nc4c(C)noc4C)cccc3C(=O)N([C@@H](C)CO)C[C@@H]2C)cc1
Cc1ccc(S(=O)(=O)Nc2ccc3c(c2)C(=O)N([C@H](C)CO)C[C@H](C)[C@@H](CN(C)Cc2ccccc2)O3)cc1
COCCCNC(=O)c1ccc2c(c1)CCN2S(C)(=O)=O
Nc1c(C(=O)OCC2CCCO2)c2nc3ccccc3nc2n1C1CCCC1 (stereo unspecified)
Cn1c2ccccc2c2c(C(=O)N3CCN(c4ccccn4)CC3)cn(C3CCCC3)c(=O)c21
Cn1c(CNC(=O)c2ccccc2F)nnc1SCC(=O)Nc1nnc(C2CC2)s1
COC(=O)C1CN(S(=O)(=O)c2ccc(C)cc2)CCN1S(=O)(=O)c1ccc(C)cc1 (stereo unspecified)
CCOC(=O)c1ccc(N2C(=O)C(C)=C(C)C2=O)cc1
CCCCCC1CC(=O)N(Cc2ccccc2)C(=O)N1 (stereo unspecified)
CCN1c2ccccc2-c2nc3ccccc3n2C1c1ccccn1 (stereo unspecified)
Cn1c(=O)c2c(ncn2CCN(CCO)Cc2ccccc2)n(C)c1=O
CCCCN(C(=S)NC(=O)c1cc(OC)c(OC)c(OC)c1)c1c(N)n(Cc2ccccc2)c(=O)[nH]c1=O
CCCCn1c(N)c(N(CC)C(=O)c2ccco2)c(=O)[nH]c1=O
CCCCC1CCC(C(=O)N(CC(C)C)c2c(N)n(Cc3ccccc3)c(=O)[nH]c2=O)CC1 (stereo unspecified)
CCN(C(=O)C(C)Sc1ccc(S(=O)(=O)N2CCOCC2)cn1)c1ccccc1 (stereo unspecified)
Cc1cccc(NCc2ccc(O)c3ncccc23)c1
COCCn1nnnc1C(c1ccccc1)N1CCN(C(=O)c2ccco2)CC1 (stereo unspecified)
Cc1ccc([N+](=O)[O-])cc1N=C(c1cccc([N+](=O)[O-])c1)N1CCOCC1
COc1cccc(Oc2nccc(N(C)C)c2C#N)c1
CC(C)CCSc1cc(NCCO)c([N+](=O)[O-])c2nonc12
COc1cc2c(cc1CNC[C@H]1O[C@@H](n3cnc4c(N)ncnc43)[C@H](O)[C@@H]1O)OCO2
CC(OC(=O)c1cccnc1SCc1cc(=O)n2ccccc2n1)c1ccccn1 (stereo unspecified)
CN(C(=O)c1ccc(NC(=O)Cc2ccc(NC(=O)C3CCN(C(=O)C4CC4)CC3)cc2)cc1)C1CC1
O=C(Nc1c(F)cc(F)cc1Br)c1ccco1
CC(C)NC(=O)Nc1ccc2c(c1)C(=O)N([C@H](C)CO)C[C@H](C)[C@@H](CN(C)C(=O)Nc1ccccc1)O2
Nc1nc(C2CC(=O)OC23CCCCC3)cs1 (stereo unspecified)
CCOc1cc(/C=N/NC(=O)C(=O)N/N=C/c2ccc(O)c(OCC)c2)ccc1O
O=C(O)c1ccc2c(c1)nnn2C1CCCCC1
Cc1oc(C(C)(C)C)cc1C(=O)N1CCN(c2ncccc2C(F)(F)F)CC1
O=[N+]([O-])c1ccccc1S(=O)(=O)N1CCN(Cc2ccc3c(c2)OCO3)CC1
CC(=O)c1c(C(C)=O)c(C)n(-c2nc(-c3cccs3)c(C)s2)c1C
COc1cc(-c2nnco2)cc(OC)c1OC
Cc1c(NC(=O)C2Cc3ccccc3CN2C(=O)c2ccco2)c(=O)n(-c2ccccc2)n1C (stereo unspecified)
CCCCNC(=O)CC1N=C2c3ccccc3N=C(SCC(=O)Nc3cccc(C)c3)N2C1=O (stereo unspecified)
